This is part of a sample that, as a whole, favours compounds with a hit. Of some 83,000 tested, about 20% had one in any assay.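 Single-concentration screen, 48 h exposure, 96-well plates. Endpoint: percent growth. Below 10 = active.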 Unmarked numbers belong to inactive results. Calls of active or inactive are those of the source.
Each compound was assayed on HT29 colon (assay: NCI-60 one-dose screen, 48 h (100 = growth as untreated, 0 = no growth, -100 = all killed)). Details: 10 µM unless noted.

| Compound | growth |
| --- | --- |
| Brc1ccc(-c2n(Cc3ccc4ccccc4c3)c(-c3ccccc3)c(-c3ccccc3)[n+]2Cc2ccc3ccccc3c2)cc1 | -98.9% (active) |
| O=C1CCCc2cc(OCC(=O)N3CCCCC3)ccc2N1 | 127% |
| COc1cc2c3c(n(CCCN4CCC[C@@H]4CO)c(=O)c2cc1OC)-c1cc2c(cc1C3=O)OCO2 | -95.2% (active) |
| CC(=O)c1c(N)c(C#N)cn1-c1ccc(Cl)cc1Cl | 106% |
| Cc1ccc(C2CC(c3ccc(S(=O)(=O)NCCNc4nc(Nc5ccc(F)cc5)nc(N(C)C)n4)cc3)=Nc3c(N)nc(N)nc3N2)cc1 (configuration not stated) | -14.3% (active) |
| Cc1ccc(C(=O)C(c2c[nH]c3ccccc23)c2c[nH]c3ccccc23)cc1 | -26.1% (active) |
| COc1cc(-c2nc3ccc(C)cc3[nH]2)ccc1OCc1nnc(-c2ccc(Br)cc2)o1 | -53.7% (active) |
| Nc1nnc(-c2c[nH]c3ccc(Br)cc23)c(-c2c[nH]c3ncc(Br)cc23)n1 | 43.6% |
| Cc1ccc(-c2nc(C#N)c(S(=O)(=O)N3CCN(S(=O)(=O)c4ccc(Cl)cc4)CC3)o2)cc1 | 117% |
| CCOC(=O)C1=C(N)N(c2ccccc2)C2=C(C(=O)CC(C)(C)C2)C1c1ccccc1Cl (configuration not stated) | 55% |
| Cc1ccc(C(=O)NN2C(=O)/C(=C/C=C/c3ccc([N+](=O)[O-])o3)SC2=S)cc1 | -74.3% (active) |
| CCCS(=O)(=O)N1CCCC(C(=O)Nc2nc3ccc(NC(=O)c4ccc(F)c(OC)c4F)cc3s2)C1 (configuration not stated) | 54.2% |
| O=C1CC(Sc2n[nH]c(-c3ccncc3)n2)C(=O)N1c1ccc(Br)cc1 (configuration not stated) | 112% |
| COc1ccc(NC(=O)Nc2ccc(OCc3ccc(F)cc3)cc2)cc1 | 92.3% |
| COc1ccc(/C=C/c2nc3ccccc3n3c(-c4ccc(Cl)cc4)nnc23)cc1 | 102% |
| CC1(C)CC[C@]2(C(=O)O)CC[C@]3(C)C(=CCC4[C@@]5(C)C[C@@H](O)[C@@H]6OC(c7ccccc7Br)OC[C@@]6(C)C5CC[C@]43C)C2C1 (some centres not stated) | 13.1% |
| CC(=O)OCC1OC(OC2C(COC(C)=O)OC(n3cc(COc4ccc5ccc(=O)oc5c4)nn3)C(OC(C)=O)C2OC(C)=O)C(OC(C)=O)C(OC(C)=O)C1OC(C)=O (configuration not stated) | 114% |
| COc1ccc(Cc2nn(CC(=O)N/N=C/c3ccc(F)cc3)c(=O)c3c(C)noc23)cc1 | 74% |
| O=C(c1ccccc1)C(c1c[nH]c2ccccc12)c1c[nH]c2ccccc12 | 22.9% |

| Compound | growth |
| --- | --- |
| N=C1N=C(SCc2nc3ccccc3[nH]2)NC(=O)/C1=C/c1ccc(Cl)cc1 | 108% |
| Cn1cc(-c2cc3nc(-c4c[nH]c5ccc(Cl)cc45)cc(N)n3n2)c2ccccc21 | -80.7% (active) |
| CC1(C)CC[C@]2(C(=O)O)CC[C@]3(C)C(=CCC4[C@@]5(C)C[C@@H](O)[C@@H]6OC(c7ccco7)OC[C@@]6(C)C5CC[C@]43C)C2C1 (some centres not stated) | 21.3% |
| COc1ccc(C2CC(c3ccc(S(=O)(=O)NCCNc4nc(Nc5ccc(F)cc5)nc(N(C)C)n4)cc3)=Nc3c(N)nc(N)nc3N2)cc1 (configuration not stated) | 63.4% |
| O=C(Nc1ccccc1)N1CCN(c2cc(-c3cn(-c4ccccc4)nc3-c3cccc(O)c3)ccn2)CC1 | 75.8% |
| CNS(=O)(=O)c1ccc(Nc2ccc(C(F)(F)F)cc2)c(-c2cn(C)cn2)c1 | 49.6% |
| CCS(=O)(=O)N1CCCC(C(=O)Nc2nc3ccc(NC(=O)c4ccc(F)c(OC)c4F)cc3s2)C1 (configuration not stated) | 69.2% |
| COc1ccc(CCC2c3c(cc4c(c3OC)OCO4)CCN2C)cc1 (configuration not stated) | -45.6% (active) |
| Nc1nc(-c2ccccc2)c(N=Nc2ccc([N+](=O)[O-])cc2Cl)s1 | 96.2% |
| CN(C)c1nc(NCCNS(=O)(=O)c2ccc(C3=Nc4c(N)nc(N)nc4NC(c4ccccc4)C3)cc2)nc(Nc2ccc(F)cc2)n1 (configuration not stated) | 18.3% |
| N/C(=N\c1nc2ccccc2s1)NC(=O)Nc1ccc(Cl)cc1Cl | -90.1% (active) |
| CCCCn1c(O)c(N=Nc2nc(-c3cc4ccccc4oc3=O)cs2)c2cc(Br)ccc21 | 112% |
| Cc1cccc(-c2nc(Nc3cccc(S(N)(=O)=O)c3)c3ccccc3n2)c1 | 38.4% |
| Cn1cc(-c2cc(N)n3nc(-c4cn(C)c5ccccc45)cc3n2)c2cc(Br)ccc21 | -65.1% (active) |
| COc1cc2c(c(OC)c1OC)C(=O)CC(c1cccc(NC(=O)c3cc(NC(=O)[C@H](C)N)ccc3Cl)c1)O2 (some centres not stated) | 59.5% |
| C#CCOc1cc(N(CC)CC)ccc1C(C(=O)NC(C)(C)C)N(C(=O)C1CCc2cc(F)ccc2O1)c1cc(C)cc(C)c1 (configuration not stated) | 40.4% |
| Cc1ccc(C2=NN(c3nc(-c4cc5ccccc5oc4=O)cs3)C(c3ccc(C)cc3)C2)cc1 (configuration not stated) | 124% |
| Cn1cc(-c2nc(N)nnc2-c2c[nH]c3ccc(F)cc23)c2cc(Br)cnc21 | -50.6% (active) |

From PubChem BioAssay (NCI)
